# Measured values taken from the antibiotic and cytotoxicity screens of Wong et al. (2023).
# Screen size: about 39,000 compounds; about 1,500 (3.8%) were called active. The entries come from a sample that favours actives as a whole.
# Tested on: HSkMC (human skeletal muscle cells)
# Test: cytotoxicity call (relative viability < 0.9)
# Settings: 10 µM
row,Compound,cytotoxicity call
1,C[C@H](CO)N1C[C@H](C)[C@@H](CN(C)S(=O)(=O)c2ccc(F)cc2)Oc2ccc(NC(=O)Nc3cccc4ccccc34)cc2C1=O,inactive
2,COc1ccc(C[C@@H](N)C(=O)N[C@@H]2[C@@H](O)[C@@H](n3cnc4c(N(C)C)ncnc43)O[C@@H]2CO)cc1,active
3,C[C@@H]1CCCCO[C@H](CN(C)Cc2ccc(C(=O)O)cc2)[C@H](C)CN([C@H](C)CO)C(=O)c2cc(NC(=O)Nc3ccc(F)cc3)ccc2O1,inactive
4,Nn1c(-c2ccncc2)nncc1=O,inactive
5,COc1ccc(S(=O)(=O)Nc2ccc3c(c2)C(=O)N([C@@H](C)CO)C[C@@H](C)[C@H](CN(C)C(=O)Nc2cccc4ccccc24)OCCCC[C@@H](C)O3)cc1,inactive
6,C=C(NC(=O)C(=C)NC(=O)c1csc(C2=N[C@@H]3c4csc(n4)[C@@H]4NC(=O)c5csc(n5)[C@H](C(C)(O)[C@@H](C)O)NC(=O)[C@H]5CSC(=N5)/C(=C/C)NC(=O)[C@H]([C@@H](C)O)NC(=O)c5csc(n5)[C@]3(CC2)NC(=O)[C@@H](C)NC(=O)C(=C)NC(=O)[C@@H](C)NC(=O)[C@@H]([C@H](C)CC)N[C@H]2C=Cc3c([C@@H](C)O)cc(nc3[C@@H]2O)C(=O)O[C@H]4C)n1)C(N)=O (stereo partly drawn),inactive
7,CN1C(=O)c2cc(NC(=O)c3ccc(C(F)(F)F)cc3)ccc2OC[C@@H]2O[C@@H](CC(=O)NC3Cc4ccccc4C3)CC[C@H]21,active
8,CC(=O)Nc1nnc2n1CCS2,inactive
9,Nc1nc(=O)c2c(CCc3ccc(C(=O)NC(CCC(=O)[O-])C(=O)[O-])cc3)c[nH]c2[nH]1.[Na+].[Na+] (stereo not drawn),inactive
10,O=C(C[C@@H]1C[C@H]2c3cc(NS(=O)(=O)c4ccc(F)cc4)ccc3O[C@H]2[C@@H](CO)O1)NC1CCCCC1,inactive
11,C[C@@H]1CCCCO[C@H](CN(C)C(=O)Nc2ccc3c(c2)OCO3)[C@@H](C)CN([C@@H](C)CO)C(=O)c2cc(NC(=O)CCC(F)(F)F)ccc2O1,inactive
12,CO[C@H]1CN(C)C(=O)c2cc(NC(=O)Nc3cccc(Cl)c3)ccc2OC[C@H](C)N(C(=O)Nc2c(C)noc2C)C[C@H]1C,inactive
13,C[C@@H]1CCCCO[C@@H](CN(C)Cc2ccc(C(F)(F)F)cc2)[C@H](C)CN([C@H](C)CO)C(=O)c2cc(NC(=O)Nc3ccccc3)ccc2O1,active
14,CCS(=O)(=O)NCC[C@H]1CC[C@H](NC(=O)C2CC2)[C@@H](CO)O1,inactive
15,CO[C@@H]1CN(C)C(=O)c2ccc(NS(C)(=O)=O)cc2OC[C@@H](C)N(S(=O)(=O)CC(F)(F)F)C[C@H]1C,inactive
16,C=CCC[C@H](Cc1ccc(F)cc1)C(=O)OC[C@H](Cc1c[nH]c2ccccc12)NC(=O)[C@@H](CC=C)CC(=O)N[C@@H](CO)Cc1ccccc1,active
17,COc1ccc(CN(C)C[C@@H]2OCCCC[C@@H](C)Oc3ccc(NC(=O)NC(C)C)cc3C(=O)N([C@H](C)CO)C[C@H]2C)cc1,inactive
18,C[C@@H]1CN([C@@H](C)CO)S(=O)(=O)c2ccc(-c3cncnc3)cc2O[C@@H]1CN(C)C(=O)Cc1cccnc1,inactive
19,CC(=O)CNC(=O)Cc1ccccc1,inactive
20,CC(=O)N(C)C[C@H]1Oc2ncc(C#CC(C)(C)O)cc2C(=O)N([C@H](C)CO)C[C@H]1C,inactive
21,CC[N+](CC)(CC)CCOc1ccc(/C=C/c2ccccc2)cc1,inactive
22,C[C@@H]1CCCCO[C@@H](CN(C)Cc2ccc3c(c2)OCO3)[C@@H](C)CN([C@@H](C)CO)C(=O)c2cc(NC(=O)Nc3ccc4c(c3)OCO4)ccc2O1,inactive
23,C[C@H](CO)N1C[C@H](C)[C@H](CN(C)C(=O)Nc2ccc(C(F)(F)F)cc2)Oc2ccc(NC(=O)Nc3ccccc3)cc2C1=O,active

row,Compound,cytotoxicity call
1,Cc1ccc(S(=O)(=O)Nc2ccc3c(c2)C(=O)N([C@@H](C)CO)C[C@H](C)[C@H](CN(C)S(=O)(=O)c2cn(C)cn2)O3)cc1,inactive
2,C[C@@H]1CN([C@@H](C)CO)C(=O)c2cc(NC(=O)Cc3cn(C)c4ccccc34)ccc2O[C@@H]1CN(C)S(C)(=O)=O,inactive
3,COc1ccc(NC(=O)N(C)C[C@H]2OCCCC[C@@H](C)Oc3ccc(NS(=O)(=O)c4ccc(Cl)cc4)cc3C(=O)N([C@@H](C)CO)C[C@@H]2C)cc1,inactive
4,NC(=O)c1cn([C@@H]2O[C@H](CO)[C@@H](O)[C@H]2O)c2ncnc(N)c2c1=O,active
5,COc1ccc(S(=O)(=O)N(C)C[C@H]2OCCCC[C@@H](C)Oc3ccc(NC(=O)CCC(F)(F)F)cc3C(=O)N([C@@H](C)CO)C[C@@H]2C)cc1,inactive
6,CC(=O)OCC(=O)C12OC3(CCCC3)OC1CC1C3CCC4=CC(=O)C=CC4(C)C3(F)C(O)CC12C (stereo not drawn),inactive
7,CNC(=O)CN1CCN2CCN(CC(=O)NC)CC(=O)[O][Gd]([O]C(=O)C2)[O]C(=O)C1,inactive
8,COc1ccc(NC(=O)Nc2ccc3c(c2)C(=O)N([C@H](C)CO)C[C@H](C)[C@H](CN(C)Cc2ccc(C(=O)O)cc2)OCCCC[C@H](C)O3)cc1,inactive
9,Cc1noc(C)c1NC(=O)Nc1ccc2c(c1)C(=O)N([C@H](C)CO)C[C@@H](C)[C@H](CN(C)C(=O)Nc1cccc3ccccc13)OCCCC[C@@H](C)O2,inactive
10,C[C@H](CO)N1C[C@H](C)[C@H](CN(C)C(=O)Nc2ccc(C(F)(F)F)cc2)OCCCC[C@H](C)Oc2ccc(NS(=O)(=O)c3ccccc3)cc2C1=O,inactive
11,C[C@H](CO)N1C[C@H](C)[C@@H](CN(C)Cc2ccc(Cl)c(Cl)c2)Oc2ccc(NC(=O)Nc3ccc(C(F)(F)F)cc3)cc2C1=O,active
12,COc1cccc(-n2cc(C(=O)NO)nn2)c1,inactive
13,C[C@@H]1CCCCO[C@H](CN(C)C(=O)NC2CCCCC2)[C@H](C)CN([C@H](C)CO)C(=O)c2cc(NC(=O)Nc3ccc(C(F)(F)F)cc3)ccc2O1,active
14,CC(=O)Nc1ncc(CN2CCOCC2)s1,inactive
15,NC1CCN(c2cccc(Cl)n2)CC1,inactive
16,C[C@H]1CCCCO[C@H](CN(C)S(=O)(=O)c2cn(C)cn2)[C@@H](C)CN([C@@H](C)CO)C(=O)c2cc(NC(=O)Nc3ccc(C(F)(F)F)cc3)ccc2O1,inactive
17,Cc1noc(C)c1NC(=O)Nc1ccc2c(c1)C(=O)N([C@@H](C)CO)C[C@H](C)[C@@H](CN(C)Cc1ccc(C(=O)Nc3ccccc3N)cc1)O2,inactive
18,Cc1noc(C)c1S(=O)(=O)Nc1ccc2c(c1)CC(=O)N([C@H](C)CO)C[C@@H](C)[C@H](CN(C)Cc1ccc(-c3ccccc3)cc1)O2,inactive
19,C[C@@H]1CN([C@H](C)CO)C(=O)c2c(c3ccccc3n2C)-c2ccccc2CO[C@@H]1CN(C)Cc1ccc(C(F)(F)F)cc1,active
20,Cc1cc(C)c(NC(=O)CN(CC(=O)O)CC(=O)O)c(C)c1Br,inactive
21,C[C@H]1CN([C@@H](C)CO)C(=O)c2c(c3ccccc3n2C)-c2ccccc2CO[C@@H]1CN(C)Cc1cccc2c1OCCCO2,inactive
22,O=C(C[C@H]1C=C[C@@H](NC(=O)Nc2cc(F)ccc2F)[C@@H](CO)O1)NCCCN1CCOCC1,inactive
23,O=C(C[C@@H]1CC=CC[C@H](NC(=O)OCC2c3ccccc3-c3ccccc32)C(=O)OC[C@H](Cc2ccccc2)NC1=O)N[C@H](CO)Cc1ccccc1,inactive

row,Compound,cytotoxicity call
1,COc1ccccc1S(=O)(=O)N(C)C[C@H]1OCc2cn(nn2)CCCC(=O)N([C@H](C)CO)C[C@H]1C,inactive
2,O=C(C[C@H]1CC[C@@H]2[C@H](COC[C@H](O)CN2C(=O)Nc2ccc(Cl)c(Cl)c2)O1)NCc1ccc(Cl)c(Cl)c1,inactive
3,CC(C)NC(=O)Nc1cccc2c1O[C@@H](CN(C)C(=O)Nc1ccc3c(c1)OCO3)[C@H](C)CN([C@H](C)CO)C2=O,inactive
4,C[C@H]1CN([C@@H](C)CO)C(=O)c2cc(NC(=O)NC3CCCCC3)ccc2O[C@H]1CN(C)Cc1ccc(-c2ccccc2)cc1,inactive
5,C=CCC[C@H](Cc1ccc(F)cc1)C(=O)OC[C@H]1CCCN1C(=O)[C@H](CC=C)CC(=O)N(CCO)Cc1ccccc1,inactive
6,C[C@@H]1CN([C@@H](C)CO)C(=O)c2cc(NC(=O)CCC(F)(F)F)ccc2O[C@@H](C)CCCCO[C@H]1CN(C)C(=O)Nc1cccc2ccccc12,active
7,O=C(C[C@H]1CC[C@H]2[C@@H](COC[C@@H](O)CN2Cc2cc(F)ccc2F)O1)N[C@H]1CCN(Cc2ccccc2)C1,inactive
8,COc1ccc(cc1)S(=O)(=O)N1CC[C@]2(CC1)CN([C@@H](CO)c1c2c2ccc(cc2n1C)OC)C(=O)CN(C)C,inactive
9,C[C@H](CO)N1C[C@H](C)[C@@H](CN(C)S(C)(=O)=O)Oc2cc(C#CCN(C)C)ccc2S1(=O)=O,inactive
10,C[C@@H]1CN([C@@H](C)CO)C(=O)c2cc(NC(=O)Nc3ccc(C(F)(F)F)cc3)ccc2O[C@H]1CN(C)Cc1ccccc1,active
11,Cc1ccc(S(=O)(=O)Nc2ccc3c(c2)C(=O)N([C@@H](C)CO)C[C@H](C)[C@@H](CN(C)Cc2ccc(Oc4ccccc4)cc2)O3)cc1,inactive
12,C[C@H](CO)N1C[C@H](C)[C@H](CN(C)C(=O)Nc2ccccc2)OCCCC[C@H](C)Oc2ccc(NS(=O)(=O)c3ccc(Cl)cc3)cc2C1=O,inactive
13,CC[C@H](C)C[C@H](C)CCCCCCCCC(=O)N[C@H]1C[C@@H](O)[C@@H](NCCN)NC(=O)[C@@H]2[C@@H](O)CCN2C(=O)[C@H]([C@H](O)CCN)NC(=O)[C@H]([C@H](O)[C@@H](O)c2ccc(O)cc2)NC(=O)[C@@H]2C[C@@H](O)CN2C(=O)[C@H]([C@@H](C)O)NC1=O,inactive
14,COc1cc(N2CCC(N3CCN(C)CC3)CC2)ccc1Nc1ncc(Cl)c(Nc2ccccc2S(=O)(=O)C(C)C)n1,active
15,C[C@@H]1CN([C@@H](C)CO)C(=O)Cc2cc(NS(=O)(=O)c3cn(C)cn3)ccc2O[C@H]1CN(C)C,inactive
16,C[C@H]1CN([C@@H](C)CO)C(=O)Cc2cc(NC(=O)Cn3cnnn3)ccc2O[C@@H]1CN(C)S(=O)(=O)c1ccc(Cl)cc1,inactive
17,C[C@@H]1CN([C@H](C)CO)C(=O)Cc2cc(NS(=O)(=O)c3ccc(F)cc3)ccc2O[C@H]1CN(C)Cc1ccc(Cl)c(Cl)c1,inactive
18,CN1C(=O)c2cc(NC(=O)c3cnccn3)ccc2OC[C@@H]2O[C@H](CC(=O)N[C@H]3CCN(Cc4ccccc4)C3)CC[C@@H]21,inactive
19,O=C(CCCl)NCCc1ccccc1,inactive
20,CNC(=O)c1cccc(S(N)(=O)=O)c1,inactive
21,Cc1ccc(S(=O)(=O)N(C)C[C@@H]2Oc3ccc(NC(=O)Cn4cnnn4)cc3CC(=O)N([C@@H](C)CO)C[C@H]2C)cc1,inactive
22,Nc1ncnc2c1c(I)cn2[C@@H]1O[C@H](CO)[C@@H](O)[C@H]1O,inactive
